The nature of assay [1]: NCI Yeast Anticancer Drug Screen. Data for the rad50 strain (AID 155).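 Also: 0% = growth of vehicle-only cultures of the same strain.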 The note with it: S. cerevisiae rad50 strain growth inhibition, stronger effect = higher value. The essentials: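 Cells are treated with compound, grown, and their growth is then scored against vehicle-only cultures of the same repair-deficient yeast strain.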
The nature of assay [2]: NCI Yeast Anticancer Drug Screen. Data for the mec2-1 strain (AID 157). As to conditions: S. cerevisiae mec2-1 strain, stronger effect = higher value. The essentials: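 Strain: mec2-1 (DNA repair/cell cycle alteration). Compound exposure, then growth measured; inhibition expressed relative to vehicle.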
The nature of assay [3]: NCI Yeast Anticancer Drug Screen. Data for the sgs1 mgt1 strain (AID 161).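 Also: 0% = growth of cultures given vehicle only.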 The note with it: S. cerevisiae sgs1 mgt1 strain, stronger effect = higher value. An outline of the steps: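 Read-out: growth inhibition vs vehicle controls. Cells: mutant yeast strain deficient in DNA damage repair.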
Assay [4] in a line: NCI Yeast Anticancer Drug Screen. Data for the cln2 rad14 strain (AID 165).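 Also: 0% = growth equal to vehicle treated cultures.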 As to conditions: S. cerevisiae cln2 rad14 strain, stronger effect = higher value. The essentials:
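Compounds are applied to the cln2 rad14 yeast strain, and growth is then compared with that of vehicle-treated cultures to give inhibition.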

Assay [5] is described as follows: NCI Yeast Anticancer Drug Screen. Data for the bub3 strain (AID 167). The note with it: S. cerevisiae bub3 mutant strain, stronger effect = higher value. An outline of the steps: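 Part of a panel of yeast mutants defective in DNA damage repair or cell cycle regulation. Each strain is grown with compound, and inhibition is calculated relative to solvent-treated cultures.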

Assay [6] is described as follows: NCI Yeast Anticancer Drug Screen. Data for the mlh1 rad18 strain (AID 175). As to conditions: S. cerevisiae mlh1 rad18 strain growth inhibition, stronger effect = higher value. The essentials: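 Read-out is yeast growth inhibition, calculated against vehicle-only controls. The compound was applied to a strain engineered with DNA damage repair alterations.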
Setting [7] is: at 5.0 µM (retest, dose inferred, filed as 0.5).
[8] abbreviates: at 50.0 µM (retest, dose inferred, filed as 5.0).

“And” between values parts separate entries of the source, which are not always exact repeats. Identical values can stand only once. About 79,000 compounds went through this panel and 15% of them were active in at least one assay; those are over-represented in the sample as a whole. More than one record can exist for a structure, and the calls need not agree. The source made the active and inactive calls. Rule as the data show it: active = growth inhibition above about 70%; inactive = the rest.

As for `C[C@H]1CC(=O)[C@@]2(O)C#C/C=C\C#C[C@@H]3Nc4c(cc(O)c5c4C(=O)c4ccccc4C5=O)[C@]24O[C@]314`, the growth inhibition in assay [1] (at 50.0 µM unless noted) was 78% (active); in assay [2] (at 50.0 µM unless noted), 82% (active); in assay [3] (at 50.0 µM unless noted) it was 85.2% (active); in assay [4] (at 50.0 µM unless noted) it was 86.9% (active); in assay [5] (at 50.0 µM unless noted), 85.8% (active).
With `CCCCCCCCCCNC(=O)CI`, the growth inhibition in assay [1] (setting [7]) was 20% (inactive); in assay [1] (setting [8]), 98% (active); in assay [2] (setting [7]) it was 7% (inactive); in assay [2] (setting [8]) it was 99% (active); in assay [3] (setting [7]), 24% (inactive); in assay [3] (setting [8]), 99% (active). Further, the values for the growth inhibition in assay [6] (setting [7]) and in assay [6] (setting [8]) were 8% (inactive) and 98% (active), respectively.
Consider `CCOC(=O)c1c(C)nc(C)c(C(=O)OCC)c1-c1ccc(N(C)C)cc1`, for which the growth inhibition in assay [1] (at 50.0 µM unless noted) was 3.7% (inactive) and -7.5% (inactive); in assay [2] (at 50.0 µM unless noted), 1.75% (inactive) and 1.25% (inactive); in assay [3] (at 50.0 µM unless noted) it was 84% (active) and -1.3% (inactive); in assay [4] (at 50.0 µM unless noted), -4.4% (inactive) and -6.05% (inactive); in assay [5] (at 50.0 µM unless noted), 1.8% (inactive) and -14.7% (inactive).
With `CC(C)NC(=O)N/C=C(\C#N)C(N)=O`, the growth inhibition was 4% (inactive) in assay [1] (setting [7]); 70% (active) in assay [1] (setting [8]); -1% (inactive) in assay [2] (setting [7]); 21% (inactive) in assay [2] (setting [8]); 4% (inactive) in assay [3] (setting [7]); 63% (inactive) in assay [3] (setting [8]). Further, the growth inhibition in assay [4] (setting [7]) is 2% (inactive); in assay [4] (setting [8]) it was 1% (inactive); in assay [5] (setting [7]) it was -3% (inactive); in assay [5] (setting [8]), 20% (inactive); in assay [6] (setting [7]), -39% (inactive); in assay [6] (setting [8]), 16% (inactive).
With `Cc1cc([N+](=O)[O-])cc(Br)c1N`, the growth inhibition in assay [1] (at 50.0 µM unless noted) is 23.1% (inactive); in assay [2] (at 50.0 µM unless noted), 11.1% (inactive); in assay [3] (at 50.0 µM unless noted) it was -1.6% (inactive); in assay [4] (at 50.0 µM unless noted), 3.25% (inactive); in assay [5] (at 50.0 µM unless noted) it was 0.25% (inactive).
For `Oc1ccc(Cc2ccccc2Cl)c(O)c1`, the growth inhibition was 1% (inactive) in assay [1] (setting [7]); 99% (active) in assay [1] (setting [8]); -4% (inactive) in assay [2] (setting [7]); 99% (active) in assay [2] (setting [8]); -3% (inactive) in assay [3] (setting [7]); 99% (active) in assay [3] (setting [8]). For the same molecule, the growth inhibition was 1% (inactive) in assay [4] (setting [7]); 98% (active) in assay [4] (setting [8]); -1% (inactive) in assay [5] (setting [7]); 99% (active) in assay [5] (setting [8]); -22% (inactive) in assay [6] (setting [7]); 98% (active) in assay [6] (setting [8]).
Turning to `CC(=O)OC(C)C(=O)NCC(C)O` (stereo not given), the growth inhibition is -1% (inactive) in assay [1] (setting [7]); 3% (inactive) in assay [1] (setting [8]); -2% (inactive) in assay [2] (setting [7]); 0% (inactive) in assay [2] (setting [8]); -2% (inactive) in assay [3] (setting [7]); 9% (inactive) in assay [3] (setting [8]). Further, the growth inhibition was -1% (inactive) in assay [4] (setting [7]); -7% (inactive) in assay [4] (setting [8]); 5% (inactive) in assay [5] (setting [7]); 7% (inactive) in assay [5] (setting [8]); -33% (inactive) in assay [6] (setting [7]); 20% (inactive) in assay [6] (setting [8]).
Turning to `C/C(=N\NC(=S)N1CCC(N2CCCCC2)CC1)c1ccccn1`, the growth inhibition in assay [1] (at 50.0 µM unless noted) was 83.8% (active); in assay [2] (at 50.0 µM unless noted) it was 88.1% (active); in assay [3] (at 50.0 µM unless noted), 88% (active); in assay [4] (at 50.0 µM unless noted) it was 84.8% (active); in assay [5] (at 50.0 µM unless noted), 86% (active).
In the case of `COc1ccc(Nc2ccc3ccccc3c2)cc1`, the growth inhibition in assay [1] (setting [7]) is 6% (inactive); in assay [1] (setting [8]) it was 0% (inactive); in assay [2] (setting [7]), -2% (inactive); in assay [2] (setting [8]) it was -1% (inactive); in assay [3] (setting [7]), -66% (inactive); in assay [3] (setting [8]) it was 50% (inactive). The growth inhibition in assay [4] (setting [7]) is -4% (inactive); in assay [4] (setting [8]), -17% (inactive); in assay [5] (setting [7]), 3% (inactive); in assay [5] (setting [8]), 72% (active); in assay [6] (setting [7]), -31% (inactive); in assay [6] (setting [8]) it was -7% (inactive).
`N#CC(C#N)N=Nc1ccc(Cl)cc1`: the growth inhibition is 26% (inactive) in assay [1] (setting [7]); 83% (active) in assay [1] (setting [8]); 18% (inactive) in assay [2] (setting [7]); 73% (active) in assay [2] (setting [8]); 24% (inactive) in assay [3] (setting [7]); 93% (active) in assay [3] (setting [8]). Besides, the growth inhibition was 1% (inactive) in assay [4] (setting [7]); 73% (active) in assay [4] (setting [8]); 9% (inactive) in assay [5] (setting [7]); 72% (active) in assay [5] (setting [8]); -1% (inactive) in assay [6] (setting [7]); 87% (active) in assay [6] (setting [8]).
As for `C=CCc1cc(-c2cc(CC=C)c(O)c(CN(CC)CC)c2)cc(CN(CC)CC)c1O`, the growth inhibition is -9% (inactive) in assay [1] (at 50.0 µM unless noted); -5.2% (inactive) in assay [2] (at 50.0 µM unless noted); -20% (inactive) in assay [3] (at 50.0 µM unless noted); -18% (inactive) in assay [4] (at 50.0 µM unless noted); -12.1% (inactive) in assay [5] (at 50.0 µM unless noted).
For `C/C(CC(C)C(=O)O)=N/NC(N)=O` (stereo not given), the growth inhibition in assay [1] (setting [7]) was 0% (inactive); in assay [1] (setting [8]), 34% (inactive); in assay [2] (setting [7]), -8% (inactive); in assay [2] (setting [8]) it was 5% (inactive); in assay [3] (setting [7]) it was 0% (inactive); in assay [3] (setting [8]), 40% (inactive). Moreover, the growth inhibition in assay [4] (setting [7]) is -6% (inactive); in assay [4] (setting [8]), -2% (inactive); in assay [5] (setting [7]) it was -1% (inactive); in assay [5] (setting [8]), 20% (inactive); in assay [6] (setting [7]), -31% (inactive); in assay [6] (setting [8]), 43% (inactive).
`CC(C)OC(=O)C(O)c1ccccc1` (stereo not given): the growth inhibition was 18.2% (inactive) in assay [1] (at 50.0 µM unless noted); -17.1% (inactive) in assay [2] (at 50.0 µM unless noted); -25.4% (inactive) in assay [3] (at 50.0 µM unless noted); -50% (inactive) in assay [4] (at 50.0 µM unless noted); -9.45% (inactive) in assay [5] (at 50.0 µM unless noted).
Turning to `CCOC(=O)c1sc(SC)nc1NC(=O)c1ccccc1`, the growth inhibition in assay [1] (at 50.0 µM unless noted) is -18.4% (inactive); in assay [2] (at 50.0 µM unless noted), -9% (inactive); in assay [3] (at 50.0 µM unless noted), -5.45% (inactive); in assay [4] (at 50.0 µM unless noted), 3.2% (inactive); in assay [5] (at 50.0 µM unless noted), -3.4% (inactive).
With `CCCCOC(=O)/C=C\C(=O)NC(N)=O`, the growth inhibition in assay [1] (setting [7]) is 4% (inactive); in assay [1] (setting [8]), 9% (inactive); in assay [2] (setting [7]) it was -1% (inactive); in assay [2] (setting [8]), 7% (inactive); in assay [3] (setting [7]), 5% (inactive); in assay [3] (setting [8]) it was 18% (inactive). The growth inhibition in assay [5] (setting [7]) is 0% (inactive); in assay [5] (setting [8]), 6% (inactive); in assay [6] (setting [7]), -21% (inactive); in assay [6] (setting [8]), 18% (inactive).
Consider `CC(=O)O[C@H]1C(=O)[C@@]2(C)C(C(OC(=O)c3ccccc3)[C@]3(O)CC(OC(=O)[C@H](OC(=O)CCC(=O)O)C(NC(=O)c4ccccc4)c4ccccc4)C(C)=C1C3(C)C)C1(OC(C)=O)COC1C[C@@H]2OC(=O)CCC(=O)O` (stereo not given in full), for which the growth inhibition is 29.6% (inactive) in assay [1] (at 50.0 µM unless noted); -5.45% (inactive) in assay [2] (at 50.0 µM unless noted); -25.4% (inactive) in assay [3] (at 50.0 µM unless noted); -7.4% (inactive) in assay [4] (at 50.0 µM unless noted); -8.05% (inactive) in assay [5] (at 50.0 µM unless noted).

(Values after PubChem BioAssay (NCI).)
